± gives the standard deviation of the averaged measurements. Over roughly 33,000 sequences, “E-score (rank enrichment, -0.5 to 0.5)” has its median near -0.0068; the highest 2% begin near 0.24. Only a selection was taken, and the highest values are over-represented in it overall.
Tested on: muMax20 (Max(13-93) K31hArg/K57hArg, M65Nle)
Test: PBM 8-mer E-score (E-score (rank enrichment, -0.5 to 0.5)); higher = stronger preferential binding
Description: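 Protein binding microarray (universal PBM chip covering all 10-mers in fixed probe flanks) with chemically synthesized human Max(13-93) bHLH-LZ analogs (not full-length Max) bearing noncanonical residues (hArg, Tha, Aib, Nle at 65) and aromatic Cys staples. Read-out per 8-mer (and its reverse complement): E-score (rank-based enrichment, -0.5 to 0.5) and Z-score of median probe intensity.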

| Sequence | PBM 8-mer E-score |
| --- | --- |
| ATGTGTAA | 0.204 ± 0.046 |
| AATCGGAT | -0.181 ± 0.015 |
| ATTTACCC | 0.0541 ± 0.029 |
| ATGTGTTG | 0.225 ± 0.018 |
| AAGGCCGC | -0.00405 ± 0.027 |
| CAAGCGCC | -0.192 ± 0.11 |
| GGGATGGA | 0.0386 ± 0.042 |
| CTAGAGCC | -0.187 ± 0.036 |
| ACGTGTGC | 0.297 ± 0.087 |
| ATCCCGCG | -0.0553 ± 0.1 |
| CGTAAATA | 0.0359 ± 0.08 |
| ATCTTGAA | 0.0915 ± 0.096 |
| ATCAAACA | 0.29 ± 0.056 |
| GTCAGGAA | -0.0169 ± 0.068 |
| GACTTCTA | -0.149 ± 0.025 |
| ATTATAAG | 0.115 ± 0.13 |
| ATACTTTC | 0.127 ± 0.013 |
| ATCACGTA | 0.144 ± 0.055 |
| TATTACAA | 0.236 ± 0.041 |
| AAAGCATG | 0.25 ± 0.063 |
| CCTGCCCC | -0.167 ± 0.078 |
| ATGGTAAC | 0.26 ± 0.046 |
| CATATAAA | 0.329 ± 0.056 |
| TAAAAATA | 0.131 ± 0.048 |
| CACATGTG | 0.418 ± 0.015 |

| Sequence | PBM 8-mer E-score |
| --- | --- |
| ATAATTAT | 0.276 ± 0.0028 |
| ATAATAAC | 0.315 ± 0.034 |
| CTATACGC | -0.00851 ± 0.07 |
| AACGTGCT | 0.0241 ± 0.0069 |
| GTAAAGTA | 0.284 ± 0.074 |
| GCTCGTTA | 0.0811 ± 0.07 |
| ATTACTCC | 0.182 ± 0.07 |
| ACATCATG | 0.07 ± 0.031 |
| GATGTATA | 0.103 ± 0.14 |
| GAACCGAA | 0.0388 ± 0.025 |
| AGTTACCC | -0.029 ± 0.015 |
| CTCCATTC | 0.102 ± 0.029 |
| CGTTCGCA | -0.0226 ± 0.0093 |
| GTATATTA | 0.28 ± 0.025 |
| ACATGTGG | 0.335 ± 0.035 |
| GCATTATA | 0.129 ± 0.031 |
| GGGTGTTA | 0.0328 ± 0.0072 |
| CGATATTA | 0.267 ± 0.038 |
| GACAATAC | 0.21 ± 0.021 |
| CCCGGCTC | -0.299 ± 0.021 |
| AATATAAA | 0.324 ± 0.012 |
| AAGTATAA | 0.215 ± 0.033 |
| GCGGCATA | -0.00641 ± 0.021 |
| AGATGTGG | -0.0064 ± 0.024 |
| AGCTTTAT | -0.0838 ± 0.085 |

| Sequence | PBM 8-mer E-score |
| --- | --- |
| GTAATATA | 0.267 ± 0.012 |
| TCTTGAAA | 0.0967 ± 0.01 |
| AAGATATA | 0.26 ± 0.041 |
| GACGCCAC | -0.137 ± 0.094 |
| GGAGGGCA | 0.044 ± 0.11 |
| AAAATATA | 0.21 ± 0.055 |
| CCCTGCAC | -0.03728 ± 0.00027 |
| ACGCGCGT | 0.19 ± 0.13 |
| TATACACA | 0.234 ± 0.038 |
| GTCTCTGA | -0.161 ± 0.093 |
| ATATACGC | 0.0468 ± 0.016 |
| ACTATGGC | -0.0571 ± 0.07 |
| ACTGAATA | 0.0784 ± 0.014 |
| ACGCGGGG | 0.0227 ± 0.021 |
| CTATATGA | 0.109 ± 0.074 |
| ACTATATA | 0.235 ± 0.028 |
| GTAGACTA | -0.0707 ± 0.066 |
| CTGTTTGA | 0.143 ± 0.011 |
| GCATTAAC | 0.0389 ± 0.091 |
| AATAGGTA | 0.251 ± 0.073 |
| ACCGAGAA | -0.187 ± 0.0095 |
| TGTACACA | 0.251 ± 0.073 |
| ACACGTAC | 0.137 ± 0.036 |
| TACACATA | 0.245 ± 0.037 |
| TAACGGGA | -0.0715 ± 0.059 |

| Sequence | PBM 8-mer E-score |
| --- | --- |
| TATCAACA | 0.158 ± 0.054 |
| AAAAAGCC | 0.166 ± 0.028 |
| CGCACCAG | -0.0279 ± 0.043 |
| ATGCATTC | 0.215 ± 0.1 |
| CGCTCGAA | -0.156 ± 0.0039 |
| CACACGCG | 0.258 ± 0.038 |
| CATGTGCA | 0.292 ± 0.063 |
| GCTCCACA | -0.0777 ± 0.035 |
| GATGTTTA | 0.0668 ± 0.12 |
| CATATAGG | 0.147 ± 0.0067 |
| ATAGAAGC | 0.041 ± 0.086 |
| ATATATAA | 0.288 ± 0.052 |
| GACGCGTA | 0.0707 ± 0.061 |
| TTAAACAA | 0.0932 ± 0.11 |
| ATGGGCGG | 0.009 ± 0.039 |
| CATTTCAA | 0.217 ± 0.053 |
| ACCACAGG | -0.113 ± 0.031 |
| AGAGCAAT | -0.0507 ± 0.013 |
| CTTCCCTC | 0.0647 ± 0.025 |
| ACGTGAGA | 0.168 ± 0.054 |
| AGCACATG | 0.266 ± 0.049 |
| GGTCCAAC | -0.234 ± 0.16 |
| ATGCTCGA | 0.0908 ± 0.059 |
| AGATGTGA | 0.11 ± 0.04 |
| AACGGCTG | -0.184 ± 0.1 |

| Sequence | PBM 8-mer E-score |
| --- | --- |
| CCTGATTA | 0.14 ± 0.042 |
| AATGATGT | 0.0444 ± 0.087 |
| CTATTACC | 0.0779 ± 0.076 |
| CATAAGAG | 0.0912 ± 0.02 |
| CGAGTGTC | -0.179 ± 0.053 |
| CAGTGCTA | -0.08 ± 0.053 |
| ATAAGAAA | 0.141 ± 0.043 |
| AATGTCAT | 0.0752 ± 0.093 |
| GCATGGTA | 0.142 ± 0.082 |
| CCGTGGTA | -0.0136 ± 0.0022 |
| CATATTTC | 0.133 ± 0.0054 |
| GCAATAAA | 0.0786 ± 0.0037 |
| GTGTTTGA | 0.241 ± 0.042 |
| ATCAACAA | 0.101 ± 0.048 |
| AAACGTGT | 0.169 ± 0.1 |
| AAAGTCCG | -0.148 ± 0.0098 |
| AATGGTAG | 0.0638 ± 0.072 |
| CTTTGAAA | 0.159 ± 0.0086 |
| ACGTTCCT | 0.0666 ± 0.011 |
| GAGGACCC | -0.228 ± 0.037 |
| ACTTCCTC | 0.052 ± 0.096 |
| TCGGGTAA | 0.00741 ± 0.027 |
| ACCCAACC | 0.0711 ± 0.054 |
| CGCATCTA | 0.176 ± 0.0097 |
| TCACTACA | 0.0656 ± 0.0014 |

| Sequence | PBM 8-mer E-score |
| --- | --- |
| TCGTGAAA | 0.0589 ± 0.081 |
| AGAAACAC | 0.00585 ± 0.032 |
| CCCCCGCC | -0.0877 ± 0.065 |
| AATCTATA | 0.143 ± 0.05 |
| AGTTATAA | 0.181 ± 0.096 |
| GTATAAAA | 0.288 ± 0.072 |
| GGGTACAA | 0.0175 ± 0.13 |
| AAACGGCT | -0.0843 ± 0.069 |
| CCATCATA | 0.0385 ± 0.12 |
| AAAAGCTA | 0.123 ± 0.0035 |
| ACTCCTAT | 0.0559 ± 0.1 |
| TAATACCA | 0.24 ± 0.014 |
| ATATATGA | 0.218 ± 0.069 |
| CGGCGTCC | -0.114 ± 0.047 |
| AACCATTG | -0.0386 ± 0.14 |
| CTACATAA | 0.0871 ± 0.052 |
| AGCCCCTC | 0.0302 ± 0.046 |
| AGTACTAG | 0.029 ± 0.019 |
| GAATACAC | 0.123 ± 0.014 |
| ACCCCTCC | 0.155 ± 0.011 |
| ACTACATC | 0.224 ± 0.007 |
| AGCGGCCA | -0.227 ± 0.059 |
| CATTTATA | 0.175 ± 0.032 |
| ACGTGATC | 0.286 ± 0.1 |
| AATACACA | 0.308 ± 0.05 |

| Sequence | PBM 8-mer E-score |
| --- | --- |
| CCCACCCA | 0.269 ± 0.099 |
| AACGCTAG | -0.145 ± 0.08 |
| ACCCAGTG | -0.0911 ± 0.074 |
| GCACCCGA | -0.265 ± 0.009 |
| TAGTATCA | 0.131 ± 0.033 |
| CGGGGCGA | -0.112 ± 0.037 |
| GAAACAAA | 0.236 ± 0.039 |
| GTTAAATA | 0.283 ± 0.032 |
| AATTGGCC | -0.0791 ± 0.05 |
| ACATGTTA | 0.241 ± 0.085 |
| GTTCCCGA | -0.272 ± 0.029 |
| GACGTGGA | 0.04 ± 0.064 |
| AGTGCCTA | -0.109 ± 0.091 |
| AAAATGGG | -0.088 ± 0.024 |
| ACATGTTC | 0.1643 ± 0.00078 |
| GGGGGTGA | -0.107 ± 0.1 |
| GGGTCAAC | -0.0771 ± 0.079 |
| CAGGATTA | 0.0457 ± 0.03 |
| CTGTCACA | 0.00831 ± 0.13 |
| GCTTGCAC | -0.252 ± 0.0059 |
| AGCTCCCC | -0.0268 ± 0.092 |
| GAATATTA | 0.137 ± 0.083 |
| CTGTCCTC | -0.0695 ± 0.18 |
| GGAGCTAA | -0.194 ± 0.096 |
| ATGTGTTA | 0.276 ± 0.076 |
